Source: PubChem BioAssay AID652017 (The Scripps Research Institute Molecular Screening Center, 2013)
In all, about 370,000 compounds went through this assay and about 3,800 (1%) were called active. Only a selection was taken, and actives are over-represented in it overall. Values without a mark were called inactive. Cut-off read from the data, not from the text of the source: active = activation above about 7.8%; inactive = the rest.

Experiment: SMARCA2 (BRM) function activators, primary screen, cell-based, luminescence, high throughput (AID 652017);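 note: 0% = vehicle wells and 100% = reference activator wells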
Conditions: MG213 cells, MMTV-luciferase reporter, dexamethasone, overnight; at 9.1 µM; active compounds read high

Structure (SMILES) | activation
CCCCc1ccc(NC(=S)N2CCCC(CO)C2)cc1 (stereo unspecified) | 15% (active)
COc1ccc(-c2ccc3nnc(SCC(=O)Nc4ccc(NC(C)=O)cc4)n3n2)cc1 | -0.74%
CCOC(=O)CNC(=O)N(C)[C@H]1C[C@H]2c3[nH]c4c(-c5ccc6c(c5)OCO6)cccc4c3CCN2C(=O)[C@H]1[C@H](C)O | -1.46%
CC(C)(C)NC(=O)C(CCc1ccccc1)n1c(=O)c(-c2ccccc2)nc2ccccc21 (stereo unspecified) | 17.1% (active)
COc1ccc(COCC(O)CN2CCC(C(N)=O)CC2)cc1 (stereo unspecified) | -2.59%
Cc1ccc(-n2c(SCC(=O)Nc3cccc4ccccc34)nnc2-c2ccco2)cc1 | -1.08%
O=C(c1cccs1)C1C(c2ccc(Br)cc2)NC(=S)NC1(O)C(F)(F)F (stereo unspecified) | 9.18% (active)
Cc1nc2ccc(NC(=O)N3CCC(c4ccccc4)C3)cc2nc1C (stereo unspecified) | -3.22%
Cc1nc2ccccc2n1CC(=O)N/N=C/c1cccs1 | 0.43%
COc1cc(/C=N/NC(=O)Nc2ccccc2)ccc1OCCOc1ccccc1C | -2.07%
O=C(Cn1nc(CNc2ccc(Cl)cc2)[n+]2c1CCCCC2)c1ccc(Cl)cc1 | -6.64%
C=CCN1C(=O)[C@H](CC(=O)NCCCN2CCCC2=O)[C@@]2(C(=O)OCC)CCCC=C12 | -0.89%
COc1ccc(N2CCN(CCNS(=O)(=O)c3ccc(C(C)(C)C)cc3)CC2)cc1 | 3.29%
CC1(C(=O)NCc2ccccc2)CSCC(=O)N1CCCN1CCOCC1 (stereo unspecified) | -6.77%
Cc1cc(-c2nc(C)c(-c3nnc(SCC(=O)Nc4ccccc4)n3C)s2)no1 | -1.01%
CCOC(=O)C(C)n1cnc2c(nnn2-c2cccc(OC)c2)c1=O (stereo unspecified) | 9.14% (active)
CCCn1nc(C(=O)NNC(=O)CSCC(=O)Nc2cc(C)on2)c2ccccc2c1=O | -2.41%
Cc1ccc(C2=CCN(C)C(=O)N2c2ccc(Cl)cc2)cc1 | 1.89%
CSc1ccc(CNCCN2CCOCC2)cc1 | -0.08%

Structure (SMILES) | activation
CCOC(=O)Nc1ccc(NC(=O)OCC)cc1 | 11.1% (active)
CCOC(=O)c1sc2nc(CSc3ccccc3)[nH]c(=O)c2c1C | 9.98% (active)
O=C(OC12CCCN(C1)/C(=C/c1cccnc1)C2)C1CCCC1 (stereo unspecified) | -1.64%
Cc1cc(C)n2nc(C(=O)NC(C)(C)C)nc2n1 | 1.51%
CCc1ccc(NC(=O)N2CCc3ccccc3C2)cc1 | 7.91% (active)
Cc1ccccc1NC(=O)c1cc(S(=O)(=O)N2CCOCC2)cs1 | -0.28%
C[C@@H]1COc2cccc(N3CCCC3)c2S(=O)(=O)N1C | -1.71%
CCc1nc2ccc(C(=O)NCCNC(C)=O)cn2c1N(CC)Cc1cccc(Br)c1 | -2.59%
CCc1cc2c(=O)c(-c3ccon3)c(N)oc2cc1OC | 8.66% (active)
COC(=O)C1=C(C)N(Cc2ccccc2C(F)(F)F)C(=NCC2CC2)NC1c1cccc(Cl)c1 (stereo unspecified) | -1.87%
COCC1CCN(C(=O)C2CCC(=O)N(Cc3cccc(C(F)(F)F)c3)C2)CC1 (stereo unspecified) | 13.1% (active)
CCOc1ccc(NC(=S)N2CCC(N(C)CC3CCCO3)CC2)cc1 (stereo unspecified) | 4.49%
CCCCOCCCNC(=O)C[C@H]1C[C@@]2(C(=O)OC)C(=C[C@H](C(C)(C)C)O[C@@H]2C)N(CCc2ccc(OC)c(OC)c2)C1=O | -1.39%
CCOC(=O)C1C(c2ccc(O)cc2)NC(=O)NC1(O)C(F)(F)F (stereo unspecified) | -2.11%
NC(=O)c1oc2ccccc2c1NC(=O)CS(=O)(=O)c1ccccc1 | -2.91%
O=C(CSc1ncnc2c1nnn2Cc1ccc(F)cc1)NC1CCCC1 | -2.99%
COc1ccccc1C(=O)NCCC(=O)NC1=NCCS1 | -1.3%
CCOC(=O)[C@]12CCCCC/C=C\1N(Cc1ccc(OC)cc1)C(=O)[C@H]2CC(=O)NCc1ccc(C)o1 | -0.44%
COc1cccc(N(C)C(=O)[C@@H](C)[C@@H](O)c2ccc3ccccc3c2)c1 | -2.05%

Structure (SMILES) | activation
COc1ccc(Cn2cccc(NC(=O)Nc3ccc(C#N)cc3)c2=O)cc1 | -4.78%
O=S1(=O)c2c(cccc2N2CCCCC2)O[C@H](COCc2ccccc2)CN1C1CC1 | -5.02%
O=C(CSc1nc2c(c(=O)[nH]1)CCCC2)N1CCCCC1 | -4.24%
C=CCC(NCCCO)c1cccc(OC)c1OC (stereo unspecified) | 2.11%
COC(=O)Cc1ccc(OC(=O)C2CCN(S(=O)(=O)c3ccc(OC)c(OC)c3)CC2)cc1 | -1.69%
COc1c(O)cc2oc(-c3ccc(O)c(O)c3)cc(=O)c2c1O | 8.25% (active)
Cc1nn(C(C)C(=O)NCCC2=CCCCC2)c(=O)c2nn(-c3ccccc3)c(C)c12 (stereo unspecified) | 0.01%
COC(=O)[C@H](CC(C)C)NS(=O)(=O)c1c(F)cccc1F | -3.1%
O=C(Nc1cccc(Cl)c1)OC1CC2CC1[C@H]1CCCCN1[C@H]2Cc1ccccc1 (stereo partly specified) | -2.01%
C=C1C(=O)[C@]23C[C@H]1CCC2[C@@]1(C)C(C[C@@H]3O)[C@](C)(C(=O)O)CC[C@@H]1O (stereo partly specified) | 28.1% (active)
O=C(Nc1ccccc1C(F)(F)F)c1cc(-c2ccc(O)cc2)on1 | 1.17%
CN(C)[C@H]1CCN(c2cccc3c2S(=O)(=O)N2CC[C@H](C2)O3)C1 | 0.57%
Cc1ccn(CCC(=O)N2c3ccccc3CC2C)n1 (stereo unspecified) | -2.39%
CCCCn1c(N)c(N(CC(C)C)C(=O)c2cccc(S(=O)(=O)N3CC(C)OC(C)C3)c2)c(=O)[nH]c1=O (stereo unspecified) | -0.77%
CCCCC(CC)CNC(=O)CCCCn1c(=O)[nH]c2ccsc2c1=O (stereo unspecified) | -1.68%
Cc1cc(C(=O)NNC(=S)Nc2ccccc2C)cs1 | 8.64% (active)
CCCCSCCCNC(=O)C1CCC(CNS(=O)(=O)c2ccc(NC(C)=O)cc2)CC1 (stereo unspecified) | -2.92%
COc1ccc(S(=O)(=O)Nc2ccc3c(c2)C(=O)N([C@H](C)CO)C[C@H](C)[C@@H](CN(C)C)OCCCC[C@H](C)O3)cc1 | -4.35%
